The values that follow come from PubChem BioAssay (EPA / NIEHS).

Test [1] can be described thus: ATG_M_06_XSP2: Attagene TRANS-FACTORIAL Multi-Species (XSP2) HepG2 Assay for M06 Transcription Factor (Internal Marker) (AID 2283811).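 Also: hits are increases in signal above the DMSO baseline.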 The essentials:
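Internal-marker reporter transcript, quantified by RT-PCR, 6-FAM labelling, HpaI digestion and capillary electrophoresis, 24 hours after dosing transfected HepG2 cells with 3 nM 6-alpha-fluorotestosterone and 1.5 nM norgestrel present; DMSO baseline.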

Test [2] deals with turtle Estrogen Receptor (ERa), gene 101933533. Kind of test: ATG_trERa_XSP2: Attagene TRANS-FACTORIAL Multi-Species (XSP2) HepG2 Assay for turtle Estrogen Receptor (ERa) (AID 2283812).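 Also: actives raise reporter signal above DMSO so AC50 reflects agonist activity.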 The essentials: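 Readout is reporter mRNA quantified by RT-PCR with capillary electrophoresis after 24 h compound exposure, increase relative to DMSO. Uses transiently transfected human HepG2 liver cells carrying a chimeric turtle ERa-Gal4 receptor driving GAL4-UAS reporters.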

For test [3], the target named is Estrogen receptor beta (Homo sapiens) (UniProt Q92731). Kind of test: ATG_hERb_XSP2: Attagene TRANS-FACTORIAL Multi-Species (XSP2) HepG2 Assay for human Estrogen Receptor (ERb) (AID 2283813).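 Also: actives raise reporter mRNA above DMSO so AC50 reflects agonist induction.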 The gist of the method: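 Transient TRANS reporter system in HepG2: after 24 h of chemical, RNA is reverse-transcribed, reporter cDNA amplified, FAM-labelled and sized by capillary electrophoresis. Induction of the human ERb-Gal4 reporter is measured relative to DMSO.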
Chain of Estrogen receptor beta (Homo sapiens) (Q92731 whole entry, looked up, the tested form may be a part): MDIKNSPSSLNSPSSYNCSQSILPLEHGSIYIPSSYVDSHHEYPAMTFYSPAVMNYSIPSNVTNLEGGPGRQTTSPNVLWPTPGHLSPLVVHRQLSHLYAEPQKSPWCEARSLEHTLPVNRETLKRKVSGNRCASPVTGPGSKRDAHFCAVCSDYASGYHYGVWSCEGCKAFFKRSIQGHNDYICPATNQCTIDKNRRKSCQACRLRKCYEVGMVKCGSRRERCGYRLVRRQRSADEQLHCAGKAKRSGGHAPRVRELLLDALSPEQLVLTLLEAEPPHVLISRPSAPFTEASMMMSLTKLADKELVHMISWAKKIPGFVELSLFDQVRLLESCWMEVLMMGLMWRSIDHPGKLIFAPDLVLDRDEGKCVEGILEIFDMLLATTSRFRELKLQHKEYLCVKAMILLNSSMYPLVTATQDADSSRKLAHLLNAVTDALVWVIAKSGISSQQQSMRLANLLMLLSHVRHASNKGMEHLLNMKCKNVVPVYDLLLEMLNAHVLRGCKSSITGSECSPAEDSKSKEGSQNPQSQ

The test system of test [4] is turtle Androgen Receptor (AR), gene 101947425. Kind of test: ATG_trAR_XSP2: Attagene TRANS-FACTORIAL Multi-Species (XSP2) HepG2 Assay for turtle Androgen Receptor (AR) (AID 2283815). The essentials:
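Reporter transcripts were quantified via RT-PCR and capillary electrophoresis and fitted upward against DMSO. Transiently transfected human HepG2 cells carrying NR-Gal4 chimeras were exposed 24 h, with 3 nM 6-alpha-fluorotestosterone plus 1.5 nM norgestrel added.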

Test [5] concerns the target GAL4 Transcription Factor (Internal Marker), GAL4 (gene 855828) (UniProt P04386). Kind of test: ATG_GAL4_XSP1: Attagene TRANS-FACTORIAL Multi-Species (XSP1) HepG2 Assay for GAL4 Transcription Factor (Internal Marker) (AID 2283789). The essentials: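 This background-control endpoint measures GAL4-driven reporter mRNA via RT-PCR and capillary electrophoresis of labelled fragments. Transiently transfected HepG2 cells were treated 24 h, with 3 nM 6-alpha-fluorotestosterone included, and gain-of-signal was fitted against DMSO.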

A short description of test [6]: ATG_M_06_XSP1: Attagene TRANS-FACTORIAL Multi-Species (XSP1) HepG2 Assay for M06 Transcription Factor (Internal Marker) (AID 2283790). The gist of the method: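 This background-control readout tracks M06 reporter mRNA, measured by RT-PCR and capillary electrophoresis. HepG2 cells transiently carrying the GAL4-UAS reporter panel were dosed for 24 h with 3 nM 6-alpha-fluorotestosterone added for partial AR stimulation; increases were scored relative to DMSO.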

Test [7] in a line: ATG_M_61_XSP1: Attagene TRANS-FACTORIAL Multi-Species (XSP1) HepG2 Assay for M61 Transcription Factor (Internal Marker) (AID 2283797). The gist of the method:
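Background-control readout: reporter transcripts measured by RT-PCR and capillary electrophoresis 24 h after dosing transiently transfected HepG2 multi-reporter cells, with 3 nM 6-alpha-fluorotestosterone present. Fitted in the positive direction relative to DMSO.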

Test [8] can be described thus: ATG_M_32_XSP1: Attagene TRANS-FACTORIAL Multi-Species (XSP1) HepG2 Assay for M32 Transcription Factor (Internal Marker) (AID 2283799). The gist of the method:
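Reporter transcripts from the M32 internal-control unit measured by RT-PCR, FAM labelling, HpaI digestion and capillary electrophoresis after 24 h compound exposure of transfected HepG2, 3 nM 6-alpha-fluorotestosterone included; DMSO baseline, positive-direction fit.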

Test [9] deals with Peroxisome proliferator-activated receptor gamma (Homo sapiens) (UniProt P37231). Kind of test: ATG_hPPARg_XSP1: Attagene TRANS-FACTORIAL Multi-Species (XSP1) HepG2 Assay for human Peroxisome Proliferator-activated Receptor gamma (PPARg) (AID 2283800). The essentials:
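Reporter mRNA induction, measured by RT-PCR with capillary electrophoresis 24 h after dosing, scored as gain over DMSO. Transfected HepG2 cells express exogenous NR-Gal4 chimeras driving GAL4-UAS reporters; medium includes 3 nM 6-alpha-fluorotestosterone.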

Test [10] deals with mouse Peroxisome Proliferator-activated Receptor gamma (PPARg), Pparg (gene 19016) (UniProt P37238). Kind of test: ATG_mPPARg_XSP1: Attagene TRANS-FACTORIAL Multi-Species (XSP1) HepG2 Assay for mouse Peroxisome Proliferator-activated Receptor gamma (PPARg) (AID 2283802). The gist of the method:
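Readout is reporter mRNA induction, measured by RT-PCR with 6-FAM labelling, HpaI digestion and capillary electrophoresis, 24 h post-dose relative to DMSO. Transient multi-reporter transfection of human HepG2 with mouse PPARg–GAL4 fusion; 3 nM 6-alpha-fluorotestosterone included.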

The target of test [11] is Nuclear receptor subfamily 1 group I member 2 (Mus musculus) (UniProt O54915). Kind of test: ATG_mPXR_XSP1: Attagene TRANS-FACTORIAL Multi-Species (XSP1) HepG2 Assay for mouse Pregnane X Receptor (PXR) (AID 2283803). The gist of the method:
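Transiently transfected HepG2 cells expressing a receptor-Gal4 chimera drive a GAL4-UAS reporter; 3 nM 6-alpha-fluorotestosterone included. Reporter mRNA read 24 h post-dose by RT-PCR and capillary electrophoresis; gain of signal relative to DMSO.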

Test [12] deals with zebrafish Thyroid Hormone Receptor beta (TRb), thrb (gene 30607) (UniProt Q9PVE4). Kind of test: ATG_zfTRb_XSP1: Attagene TRANS-FACTORIAL Multi-Species (XSP1) HepG2 Assay for zebrafish Thyroid Hormone Receptor beta (TRb) (AID 2283809). The essentials: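 HepG2 cells transiently transfected with multiplexed GAL4-UAS reporter units expressing chimeric zebrafish TRb–Gal4. Dosed 24 h with 3 nM 6-alpha-fluorotestosterone present; reporter mRNA measured by RT-PCR, HpaI digestion and capillary electrophoresis; gain of signal versus DMSO.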
Chain of zebrafish Thyroid Hormone Receptor beta (TRb), thrb (gene 30607) (Q9PVE4 whole entry, looked up, the tested form may be a part): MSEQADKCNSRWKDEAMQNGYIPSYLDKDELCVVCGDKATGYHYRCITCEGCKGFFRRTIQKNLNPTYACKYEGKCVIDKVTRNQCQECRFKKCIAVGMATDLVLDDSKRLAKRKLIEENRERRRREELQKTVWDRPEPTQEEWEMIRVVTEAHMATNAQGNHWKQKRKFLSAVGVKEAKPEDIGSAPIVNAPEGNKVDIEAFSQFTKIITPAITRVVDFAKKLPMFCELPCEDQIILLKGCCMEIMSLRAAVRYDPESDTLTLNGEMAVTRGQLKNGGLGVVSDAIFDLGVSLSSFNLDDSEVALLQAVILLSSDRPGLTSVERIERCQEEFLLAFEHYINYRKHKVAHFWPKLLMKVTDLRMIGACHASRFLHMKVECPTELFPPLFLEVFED

A short description of test [13]: ATG_XTT_Cytotoxicity_XSP1: Cytotoxicity Assessment in the Attagene TRANS-FACTORIAL Multi-Species (XSP1) HepG2 Assay (AID 2283810). The essentials:
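XTT viability readout taken at 24 hours post-dosing in HepG2 liver cells co-treated with 3 nM 6-alpha-fluorotestosterone. Signal loss relative to DMSO controls reflects cytotoxicity.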

The target in test [14] is GAL4 Transcription Factor (Internal Marker), GAL4 (gene 855828) (UniProt P04386). Kind of test: ATG_GAL4_XSP2: Attagene TRANS-FACTORIAL Multi-Species (XSP2) HepG2 Assay for GAL4 Transcription Factor (Internal Marker) (AID 2283814).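 Also: GAL4 reporter mRNA background control in MRTU transfected cells not a receptor target.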 The essentials: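 Background-control readout: gain-of-signal fitted against DMSO. After 24 h exposure of transfected HepG2 (MRTU, GAL4-UAS reporters; 3 nM 6-alpha-fluorotestosterone, 1.5 nM norgestrel present), transcripts quantified by RT-PCR and capillary electrophoresis fluorescence.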
Chain of GAL4 Transcription Factor (Internal Marker), GAL4 (gene 855828) (P04386 whole entry, looked up, the tested form may be a part): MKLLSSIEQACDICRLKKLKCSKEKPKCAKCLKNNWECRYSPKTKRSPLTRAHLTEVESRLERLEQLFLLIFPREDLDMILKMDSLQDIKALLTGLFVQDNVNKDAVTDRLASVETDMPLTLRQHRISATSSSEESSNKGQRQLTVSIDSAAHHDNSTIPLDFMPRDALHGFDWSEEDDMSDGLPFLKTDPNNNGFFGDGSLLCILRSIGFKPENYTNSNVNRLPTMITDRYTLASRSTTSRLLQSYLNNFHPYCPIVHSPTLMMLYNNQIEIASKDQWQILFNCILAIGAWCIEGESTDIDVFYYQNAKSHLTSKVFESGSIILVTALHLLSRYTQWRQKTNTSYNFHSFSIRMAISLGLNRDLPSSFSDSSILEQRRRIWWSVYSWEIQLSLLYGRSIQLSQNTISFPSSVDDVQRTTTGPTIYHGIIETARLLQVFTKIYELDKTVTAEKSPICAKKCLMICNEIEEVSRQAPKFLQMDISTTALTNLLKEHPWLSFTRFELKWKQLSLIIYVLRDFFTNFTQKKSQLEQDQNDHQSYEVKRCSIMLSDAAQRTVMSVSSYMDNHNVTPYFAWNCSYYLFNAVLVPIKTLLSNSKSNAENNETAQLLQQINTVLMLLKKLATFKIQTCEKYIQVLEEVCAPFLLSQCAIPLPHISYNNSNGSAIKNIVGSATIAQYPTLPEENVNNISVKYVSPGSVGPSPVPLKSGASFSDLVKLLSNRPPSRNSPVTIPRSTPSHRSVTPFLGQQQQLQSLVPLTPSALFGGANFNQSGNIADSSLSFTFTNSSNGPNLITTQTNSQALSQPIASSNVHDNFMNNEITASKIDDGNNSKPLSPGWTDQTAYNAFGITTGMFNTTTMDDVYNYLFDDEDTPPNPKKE

Test [15] has as its system zebrafish Peroxisome Proliferator-activated Receptor gamma (PPARg), gene 557037. Nature of the test: ATG_zfPPARg_XSP1: Attagene TRANS-FACTORIAL Multi-Species (XSP1) HepG2 Assay for zebrafish Peroxisome Proliferator-activated Receptor gamma (PPARg) (AID 2283801). The gist of the method: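 Trans-activation readout of chimeric zebrafish PPARg–GAL4 in transiently transfected human HepG2 cells, 24 h chemical exposure (medium includes 3 nM 6-alpha-fluorotestosterone). Reporter transcripts measured by RT-PCR and capillary electrophoresis, fitted as gain over DMSO.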

The target in test [16] is frog Thyroid hormone Receptor alpha (TRa), thra-a (gene 397942) (UniProt P15204). Nature of the test: ATG_frTRa_XSP1: Attagene TRANS-FACTORIAL Multi-Species (XSP1) HepG2 Assay for frog Thyroid hormone Receptor alpha (TRa) (AID 2283804). The gist of the method: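 Reporter transcript induction, measured by RT-PCR with 6-FAM labelling and capillary electrophoresis, 24 hr after dosing transiently transfected HepG2 cells expressing a frog TRa-GAL4 fusion; medium contained 3 nM 6-alpha-fluorotestosterone; increase over DMSO scored.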
Chain of frog Thyroid hormone Receptor alpha (TRa), thra-a (gene 397942) (P15204 whole entry, looked up, the tested form may be a part): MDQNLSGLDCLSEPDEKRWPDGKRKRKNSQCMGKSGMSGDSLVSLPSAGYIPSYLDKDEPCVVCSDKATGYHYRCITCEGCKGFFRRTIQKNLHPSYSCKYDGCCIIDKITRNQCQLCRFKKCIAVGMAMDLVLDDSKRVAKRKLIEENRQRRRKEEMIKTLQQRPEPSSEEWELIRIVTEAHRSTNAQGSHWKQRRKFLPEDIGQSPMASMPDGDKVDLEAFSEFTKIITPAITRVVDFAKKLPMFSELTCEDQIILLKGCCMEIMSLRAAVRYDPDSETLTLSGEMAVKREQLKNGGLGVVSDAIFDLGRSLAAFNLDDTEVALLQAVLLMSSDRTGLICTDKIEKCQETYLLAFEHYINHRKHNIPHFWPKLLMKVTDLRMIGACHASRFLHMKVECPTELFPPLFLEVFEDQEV

Test [17] addresses human Thyroid hormone Receptor alpha (TRa), THRA (gene 7067) (UniProt P10827). Kind of test: ATG_hTRa_XSP1: Attagene TRANS-FACTORIAL Multi-Species (XSP1) HepG2 Assay for human Thyroid hormone Receptor alpha (TRa) (AID 2283805). The gist of the method: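 Reporter transcripts from the human TRa-Gal4 TRANS unit quantified by RT-PCR, fluorescent labeling and capillary electrophoresis after 24 hours of chemical exposure in transfected HepG2 cells; medium contains 3 nM 6-alpha-fluorotestosterone. Positive direction fit against DMSO.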

Test [18] concerns turtle Thyroid Hormone Receptor, alpha (TRa), gene 101949057. Nature of the test: ATG_trTRa_XSP1: Attagene TRANS-FACTORIAL Multi-Species (XSP1) HepG2 Assay for turtle Thyroid Hormone Receptor, alpha (TRa) (AID 2283806). The gist of the method: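 After 24 h chemical exposure, reporter transcripts were measured by RT-PCR with fluorescent primer extension, HpaI digestion and capillary electrophoresis. Cells were transiently transfected HepG2 expressing exogenous NR-Gal4 chimeras; medium contained 3 nM 6-alpha-fluorotestosterone; fitted upward relative to DMSO.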

Test [19] deals with zebrafish Thyroid Hormone Receptor alpha (TRa), thraa (gene 30670) (UniProt Q98867). Nature of the test: ATG_zfTRa_XSP1: Attagene TRANS-FACTORIAL Multi-Species (XSP1) HepG2 Assay for zebrafish Thyroid Hormone Receptor alpha (TRa) (AID 2283807). The essentials:
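Reporter transcripts driven by a chimeric zebrafish TRa–Gal4 protein were measured by RT-PCR with fluorescent labelling and capillary electrophoresis. These came from transiently transfected HepG2 cells after 24 h chemical exposure, with 3 nM 6-alpha-fluorotestosterone added; baseline was DMSO.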

Test [20] addresses human Thyroid hormone Receptor beta (TRb), THRB (gene 7068) (UniProt P10828). Nature of the test: ATG_hTRb_XSP1: Attagene TRANS-FACTORIAL Multi-Species (XSP1) HepG2 Assay for human Thyroid hormone Receptor beta (TRb) (AID 2283808). The gist of the method: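 Readout is reporter mRNA induction measured by RT-PCR, fluorescent labelling and capillary electrophoresis, fitted upward relative to DMSO. Transiently transfected human HepG2 cells expressing NR-Gal4 chimeras were dosed for 24 h, medium containing 3 nM 6-alpha-fluorotestosterone.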

The structures appear in SMILES notation. Values joined by “and” are separate entries in the source; they are usually repeats but may differ in a detail not shown here. Equal entries are not always repeated. Inconclusive results are not listed. Active and inactive are the calls of the source. The calls were made as follows: active = hit-call score of the fitted dose curve at least 0.9, where 1 is the maximum; inconclusive = response in the unintended direction; inactive = score below 0.9.

Chain of zebrafish Thyroid Hormone Receptor alpha (TRa), thraa (gene 30670) (Q98867 whole entry, looked up, the tested form may be a part): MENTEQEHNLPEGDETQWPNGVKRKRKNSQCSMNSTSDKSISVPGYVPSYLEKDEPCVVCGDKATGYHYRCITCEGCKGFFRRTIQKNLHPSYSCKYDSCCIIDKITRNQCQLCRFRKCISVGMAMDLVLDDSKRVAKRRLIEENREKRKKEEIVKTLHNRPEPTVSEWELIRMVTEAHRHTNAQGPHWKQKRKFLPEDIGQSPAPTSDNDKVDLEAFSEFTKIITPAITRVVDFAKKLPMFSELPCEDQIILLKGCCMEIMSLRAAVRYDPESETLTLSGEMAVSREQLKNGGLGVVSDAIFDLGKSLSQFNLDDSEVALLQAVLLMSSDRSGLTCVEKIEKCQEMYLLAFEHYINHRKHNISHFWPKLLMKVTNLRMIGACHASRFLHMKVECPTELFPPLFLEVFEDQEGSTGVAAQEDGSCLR
Chain of Nuclear receptor subfamily 1 group I member 2 (Mus musculus) (O54915 whole entry, looked up, the tested form may be a part): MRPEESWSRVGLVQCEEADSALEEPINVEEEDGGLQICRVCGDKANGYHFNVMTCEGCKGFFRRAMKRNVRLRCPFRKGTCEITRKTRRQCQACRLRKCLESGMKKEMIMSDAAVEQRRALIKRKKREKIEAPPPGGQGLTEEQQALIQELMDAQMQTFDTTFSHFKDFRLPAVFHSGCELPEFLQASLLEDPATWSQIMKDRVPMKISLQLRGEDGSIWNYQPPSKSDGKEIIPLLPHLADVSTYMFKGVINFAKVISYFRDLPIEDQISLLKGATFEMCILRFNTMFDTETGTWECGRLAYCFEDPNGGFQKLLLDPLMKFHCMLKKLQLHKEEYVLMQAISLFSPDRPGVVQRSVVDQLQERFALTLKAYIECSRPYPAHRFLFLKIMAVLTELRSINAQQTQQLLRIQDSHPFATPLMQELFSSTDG
Chain of mouse Peroxisome Proliferator-activated Receptor gamma (PPARg), Pparg (gene 19016) (P37238 whole entry, looked up, the tested form may be a part): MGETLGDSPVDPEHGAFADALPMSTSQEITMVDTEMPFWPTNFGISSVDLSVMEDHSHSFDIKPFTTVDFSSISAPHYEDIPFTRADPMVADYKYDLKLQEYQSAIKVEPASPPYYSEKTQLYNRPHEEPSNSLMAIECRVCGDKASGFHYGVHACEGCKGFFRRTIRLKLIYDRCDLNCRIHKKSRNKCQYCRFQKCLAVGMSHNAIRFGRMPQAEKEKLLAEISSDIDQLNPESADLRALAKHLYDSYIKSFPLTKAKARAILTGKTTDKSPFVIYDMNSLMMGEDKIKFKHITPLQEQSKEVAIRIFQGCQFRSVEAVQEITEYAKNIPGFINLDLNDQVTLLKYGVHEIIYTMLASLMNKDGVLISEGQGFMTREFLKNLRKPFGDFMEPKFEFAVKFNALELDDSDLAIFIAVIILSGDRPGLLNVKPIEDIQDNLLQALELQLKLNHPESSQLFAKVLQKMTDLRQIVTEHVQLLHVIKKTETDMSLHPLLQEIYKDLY
Chain of Peroxisome proliferator-activated receptor gamma (Homo sapiens) (P37231 whole entry, looked up, the tested form may be a part): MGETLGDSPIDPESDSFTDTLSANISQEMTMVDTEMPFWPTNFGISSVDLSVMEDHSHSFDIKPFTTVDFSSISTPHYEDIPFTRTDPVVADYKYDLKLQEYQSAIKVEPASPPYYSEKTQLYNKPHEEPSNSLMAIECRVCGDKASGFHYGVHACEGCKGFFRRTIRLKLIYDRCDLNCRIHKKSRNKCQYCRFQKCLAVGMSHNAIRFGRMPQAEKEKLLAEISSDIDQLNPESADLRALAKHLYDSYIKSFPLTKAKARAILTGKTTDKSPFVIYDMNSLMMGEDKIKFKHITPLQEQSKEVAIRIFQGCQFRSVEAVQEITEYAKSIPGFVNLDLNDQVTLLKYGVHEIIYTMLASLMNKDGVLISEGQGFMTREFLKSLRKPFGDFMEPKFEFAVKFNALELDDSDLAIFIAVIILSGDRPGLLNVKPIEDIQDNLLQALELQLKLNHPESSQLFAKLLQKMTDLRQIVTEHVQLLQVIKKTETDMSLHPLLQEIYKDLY
Chain of human Thyroid hormone Receptor alpha (TRa), THRA (gene 7067) (P10827 whole entry, looked up, the tested form may be a part): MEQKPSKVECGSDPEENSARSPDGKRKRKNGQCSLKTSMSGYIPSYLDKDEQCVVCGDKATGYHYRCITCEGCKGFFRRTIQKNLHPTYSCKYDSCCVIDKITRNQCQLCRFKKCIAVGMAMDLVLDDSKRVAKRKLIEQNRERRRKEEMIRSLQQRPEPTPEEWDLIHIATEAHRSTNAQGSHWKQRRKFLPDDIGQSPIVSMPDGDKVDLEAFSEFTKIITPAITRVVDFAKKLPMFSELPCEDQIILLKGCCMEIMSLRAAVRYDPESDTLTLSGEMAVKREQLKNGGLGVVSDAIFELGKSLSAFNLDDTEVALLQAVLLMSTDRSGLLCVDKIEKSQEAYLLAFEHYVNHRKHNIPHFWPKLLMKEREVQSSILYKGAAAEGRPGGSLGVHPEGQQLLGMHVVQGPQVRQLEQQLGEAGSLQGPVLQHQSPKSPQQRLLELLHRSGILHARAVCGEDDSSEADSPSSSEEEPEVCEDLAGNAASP

As to `O=C(O)Cc1cc(I)c(Oc2ccc(O)c(I)c2)c(I)c1`, the compound was called inactive in test [1], in test [2], in test [3] and in test [4].
In the case of `Cc1c2ccccc2c(C)c2c1ccc1ccccc12`, the outcome in test [5], in [6], in test [7], in test [8], in test [1] and in test [14] was inactive. In addition, the result in test [4] was inactive. In addition, the AC50 (usually the concentration at which the activity in the assay is half-maximal) is 23.2 µM (active) in test [9]; 13.8 µM (active) in [10]; 0.828 µM (active) in test [11]; 60.9 µM (active) in test [12]; 33.2 µM (active) in test [13]; 1530 nM (active) in test [2]. Moreover, in test [3], the AC50 was 24.7 µM (active).
Turning to `CC(C)(c1cc(Br)c(O)c(Br)c1)c1cc(Br)c(O)c(Br)c1`, the outcome in test [5], in [6], in [7], in test [8], in test [11] and in test [18] was inactive. Besides, the compound was called inactive in test [19], in [20], in test [1], in test [2] and in test [3]. The AC50 in [15] is 9.55 µM (active); in test [10], 2.06 µM (active); in test [16], 3.79 µM (active); in test [17] it was 3.39 µM (active); in [12] it was 13.9 µM (active).
For the compound `O=c1c(-c2ccc(O)cc2)coc2cc(O)cc(O)c12`, the compound was classed as inactive in [1], in [14] and in [4]. In test [2], the half-maximal activity concentration (AC50) is 213 nM (active) and 25.4 nM (active).
Take `CC1(C)NC(=O)N(c2ccc([N+](=O)[O-])c(C(F)(F)F)c2)C1=O`: the call in test [2], in [3] and in test [14] was inactive.
As to `CC/C(=C(/CC)c1ccc(O)cc1)c1ccc(O)cc1`, the call in test [6], in test [7], in [16], in test [18], in test [19] and in [12] was inactive. For the same compound, the call in test [13] and in test [1] was inactive. Besides, the AC50 in test [2] was 0.138 nM (active).
In the case of `C[C@]12CC[C@@H]3c4ccc(O)cc4CC[C@H]3[C@@H]1CCC2=O`, the result in [6], in [7], in test [16], in [18], in [19] and in [12] was inactive. Besides, the compound was called inactive in test [13] and in test [1]. In addition, the AC50 in [2] is 5.33 nM (active).
